RORgamma inh: blocks mouse ROR gamma transcriptional activity | 310,000 compounds, 5.4% hits | Potency, µM (highest dose often 53.6 µM), usual class: inhibitors | Drosophila S2 Gal4-RORgamma UAS-luciferase reporter, 20 h | P51450; note: nearly all actives have a fitted effect of over 60% in size
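In this cell-based reporter format, copper sulfate (700 uM final) drives Gal4–ROR gamma fusion expression from a metallothionein promoter in Drosophila Schneider cells; compounds preincubated 1 hr, reporter read after 20 hr at ambient temperature.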
Gal4-VP16 FLuc: inhibits Gal4-VP16 luciferase reporter, ROR gamma counter-screen | Drosophila S2 Gal4-VP16 UAS-luciferase, luminescence, 20 h | 310,000 compounds, 3.5% hits | Potency, µM (doses to about 53.6 µM), most hits filed as inhibitors;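 note: Gal4-VP16 expression switched on by copper sulfate through the metallothionein promoter; nearly all actives have a fitted effect of over 50% in size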
CtBP-E1A inh: inhibitors of CtBP/E1A interaction; AlphaScreen GST-E1A/His-CtBP binding, 1536-well; active compounds read low; activity change, % (no concentration beside the values); 340,000 compounds, 0.49% hits; AID 651724; in the data active = activity change below about -65%; inconclusive = mostly about -30% to -63%
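Steps: dispense buffer (Tris pH 8.0, NaCl 300 mM, TCEP 1 mM, BSA, Tween 20); add 5X protein mix (GST-E1A, His-CtBP, 125 nM each); pin 23 nL compound; 2 h at 37 °C, dark; add 5X beads (50 ug/mL); 1 h; read.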
Six1-Eya2 blk: Six1/Eya2 interaction inhibition; Q15475+O00167; 360,000 compounds, 0.56% hits; activity change, % (no concentration beside the values); AlphaScreen GST-Six1/His-Eya2 binding, biochemical; active compounds read low; in the data active = activity change below about -65%; inconclusive = mostly about -30% to -63%
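Six1/Eya2 binding was read as AlphaScreen signal after compounds were pinned into GST-Six1 plus His-tagged Eya2 (5X stock 250/500 nM) in pH 8.0 Tris/NaCl/TCEP buffer, beads added, then incubated 1 h, 37 C, dark.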
PKM2 activator: activators of human pyruvate kinase M2; 260,000 compounds, 0.34% hits; Potency, µM (titrated, usually from 57.5 µM), actives largely listed as activators; purified PKM2, Kinase-Glo ATP luminescence, activation; response scale: 0% is enzyme alone, no compound; AID 1631; P14618; note: nearly all actives have a fitted effect of over 55% in size
Target sequence (P14618 whole entry, looked up): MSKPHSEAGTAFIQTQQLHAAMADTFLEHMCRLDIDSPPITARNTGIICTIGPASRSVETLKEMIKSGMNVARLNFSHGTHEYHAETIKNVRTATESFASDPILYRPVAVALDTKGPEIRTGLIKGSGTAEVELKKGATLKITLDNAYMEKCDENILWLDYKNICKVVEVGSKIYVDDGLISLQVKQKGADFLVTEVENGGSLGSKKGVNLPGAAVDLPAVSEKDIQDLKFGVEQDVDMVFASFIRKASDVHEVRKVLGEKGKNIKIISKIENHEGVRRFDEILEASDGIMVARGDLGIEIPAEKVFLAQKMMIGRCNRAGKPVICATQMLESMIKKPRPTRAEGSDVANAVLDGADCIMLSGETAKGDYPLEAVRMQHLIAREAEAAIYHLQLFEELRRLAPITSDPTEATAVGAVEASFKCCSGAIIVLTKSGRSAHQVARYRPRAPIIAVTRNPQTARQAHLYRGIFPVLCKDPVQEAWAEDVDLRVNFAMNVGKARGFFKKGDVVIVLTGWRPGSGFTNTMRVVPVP
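Purified hPK-M2 (>95% pure) converted ADP (0.1 mM final) to ATP with 0.5 mM PEP in 50 mM imidazole pH7.2, KCl, MgCl2, Tween 20, BSA; 1 h at room temperature. ATP detected by Kinase-Glo luminescence.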
Of the large screens only hits and unclear results are named; the others gave an inactive call. Most compounds without a hit are left out; they make up all but 5.6% or so of the library. Unless noted, calls come from the whole dose curve; as a rule, active = well fitted curve in the direction sought with a large enough effect; inconclusive = small, poorly fitted or top-dose-only effect, or another doubt; inactive = no such curve, though single readings can be large; an effect the other way counts as inactive or inconclusive.

C=CCc1cccc(/C=N/NC(=O)CNc2ccccc2)c1O	RORgamma inh 1.58µM, Gal4-VP16 FLuc inconclusive
O=C(Nc1nnc(SCC(=O)N2CCOCC2)s1)c1ccccc1Cl	RORgamma inh 10µM, Gal4-VP16 FLuc 6.3µM
CN(Cc1cccs1)C(=O)c1cccc(S(=O)(=O)N2CCCCCC2)c1	none (no result: RORgamma inh, Gal4-VP16 FLuc, PKM2 activator)
N#CC(C(=O)C1CCCCC1)c1nc2ccccc2[nH]1 (stereo not drawn)	RORgamma inh 3.5µM, Gal4-VP16 FLuc 7.9µM
O=C(Nc1nnc(C2=COCCO2)o1)c1ccc([N+](=O)[O-])cc1	RORgamma inh 1.12µM, Gal4-VP16 FLuc 0.891µM
CSCCC(NC(=O)c1cc(S(=O)(=O)N2CCOCC2)ccc1C)c1nc2ccccc2[nH]1 (stereo not drawn)	none (no result: RORgamma inh, Gal4-VP16 FLuc, PKM2 activator)
O=C(NCc1ccccc1CN1CCCC1)c1ccc(S(=O)(=O)Nc2ccccc2)cc1	none (no result: RORgamma inh, Gal4-VP16 FLuc, PKM2 activator)
COc1cc(/C=N/Nc2nc(=O)[nH]nc2C)ccc1O	RORgamma inh 11µM, CtBP-E1A inh inconclusive
CCOc1cccc(C(=O)NNC(=O)C2C3C=CC(C3)C2C(=O)O)c1 (stereo not drawn)	none
O=C(Cc1ccccc1)Nc1ccccc1C(=O)Nc1ccccc1	RORgamma inh inconclusive
CC(C)Cc1nc(N2CCN(C(=O)c3ccccc3)CC2)c(C#N)c2c1CCC2	RORgamma inh 35.5µM, Gal4-VP16 FLuc 39.8µM
O=C(O)CCSc1nnc(-c2ccc3c(c2)OCO3)o1	RORgamma inh 2.8µM, Gal4-VP16 FLuc 4µM
O=C(O)c1ncn(Cc2ccccc2)c1C(=O)O	CtBP-E1A inh inconclusive, Six1-Eya2 blk -69, PKM2 activator inconclusive
O=C(NNc1cc(N2CCCC2)nc(N2CCCC2)n1)c1ccc([N+](=O)[O-])cc1	RORgamma inh 1.4µM, Gal4-VP16 FLuc 3.2µM
COC(=O)[C@H](CCSC)NC(=O)Nc1cccc(Br)c1	none
CCOc1cc(C(=O)Nc2cc(C)on2)cc(OCC)c1OCC	RORgamma inh 2.2µM
CC[C@H](C)[C@H](N)C(=O)N[C@H]1CCC(=O)NCC(C(=O)N[C@@H](Cc2ccc(O)cc2)C(=O)N[C@@H](CCCNC(=N)N)C(=O)N[C@@H](CC(C)C)C(=O)N[C@@H](CCCNC(=N)N)C(=O)N[C@@H](Cc2ccc(O)cc2)C(N)=O)NC(=O)[C@@H]2CCCN2C(=O)[C@@H](NC(=O)[C@@H](N)[C@@H](C)CC)CCC(=O)NCC(C(=O)N[C@@H](Cc2ccc(O)cc2)C(=O)N[C@@H](CCCNC(=N)N)C(=O)N[C@@H](CC(C)C)C(=O)N[C@@H](CCCNC(=N)N)C(=O)N[C@@H](Cc2ccc(O)cc2)C(N)=O)NC(=O)[C@@H]2CCCN2C1=O (stereo partly drawn)	none (no result: CtBP-E1A inh, Six1-Eya2 blk, PKM2 activator)
Cc1ccc(/C=C/C(=O)N2CCN(S(=O)(=O)c3c(C)c(C)cc(C)c3C)CC2)o1	RORgamma inh inconclusive, Gal4-VP16 FLuc inconclusive, PKM2 activator 3.2µM
COc1ccc(NC(=S)N2CCN(Cc3ccccc3)CC2)cc1	RORgamma inh 11µM
CC1=C(C(=O)Nc2ccccn2)C(c2ccc(Cl)cc2)NC(=S)N1 (stereo not drawn)	none
O=C(OCc1nnc(-c2ccc(Cl)cc2)o1)c1ccc(O)cc1	none
C/C(CC(=O)N1CCN(C=O)CC1)=N\NC(=O)c1cccc([N+](=O)[O-])c1	none
S=C(NCc1ccncc1)NC1CCCC1	PKM2 activator inconclusive
Cc1nn(-c2ccccc2)c(Cl)c1/C=N/Nc1nc2ccccc2n1C	RORgamma inh 1.12µM, Gal4-VP16 FLuc 3.55µM (no result: CtBP-E1A inh)
Cc1cc([N+](=O)[O-])nn1CCCC(=O)Nc1cc(Cl)ccc1Cl	none
CCC(Cc1c(I)cc(I)c(O)c1I)C(=O)O (stereo not drawn)	none (no result: CtBP-E1A inh, Six1-Eya2 blk, PKM2 activator)
O=C(N/N=C/c1ccc[nH]1)c1cccc(Br)c1	RORgamma inh 2.8µM, Gal4-VP16 FLuc 5.6µM
Cc1cccc(-n2c(-c3ccccc3)c[nH]c2=S)c1C	RORgamma inh 2.2µM, Gal4-VP16 FLuc 7.1µM
Cn1c(=S)[nH]c2scc(-c3cccs3)c2c1=O	RORgamma inh 0.79µM, Gal4-VP16 FLuc 5µM
COC(=O)c1ccccc1S(=O)(=O)N1CCc2nc(-c3ccc(OC)cc3C)c3c(c2C1)CO[C@@H](c1ccccc1)C3	none (no result: RORgamma inh, Gal4-VP16 FLuc, CtBP-E1A inh, Six1-Eya2 blk)
O=C(CCCCCn1c(=S)[nH]c2cc3c(cc2c1=O)OCO3)N1CCN(c2ccccc2)CC1	RORgamma inh inconclusive
CCc1cc(C(=O)c2ccc(OC)cc2)c(NC(=O)CN2CCCCC2)s1	RORgamma inh 7.08µM (no result: CtBP-E1A inh)
Oc1c(CN2CCN(c3ccccn3)CC2)cc(Cl)c2cccnc12	RORgamma inh 0.45µM, Gal4-VP16 FLuc inconclusive, CtBP-E1A inh -97, Six1-Eya2 blk -90
CCCC(=O)NC(c1cccc([N+](=O)[O-])c1)c1ccc2cccnc2c1O (stereo not drawn)	CtBP-E1A inh inconclusive, Six1-Eya2 blk -91 (no result: RORgamma inh, Gal4-VP16 FLuc, PKM2 activator)
COc1cccc(-c2coc3c(C)c4oc(=O)c(CCC(=O)O)c(C)c4cc23)c1	CtBP-E1A inh -88, Six1-Eya2 blk inconclusive (no result: PKM2 activator)
CCN(CC)CCN(C(=O)CN1C(=O)c2ccccc2C1=O)c1nc2cc3c(cc2s1)OCO3	CtBP-E1A inh -83
OC[C@@H]1OC(O)[C@H](O)[C@H](O)[C@H]1O (stereo partly drawn)	none (no result: CtBP-E1A inh, Six1-Eya2 blk, PKM2 activator)
Cc1ccc(CN2CCCN(C)CC2)c(C)c1	none
O=C(NCCc1ccc(Cl)cc1)c1cc(-c2ccccn2)nc2ccccc12	RORgamma inh 11µM, Gal4-VP16 FLuc inconclusive (no result: PKM2 activator)

High-throughput results deposited in PubChem BioAssay by National Center for Advancing Translational Sciences (NCATS).
